# Measurements taken from PubChem BioAssay.
# Molecular target: Epidermal growth factor receptor (Homo sapiens) (UniProt P00533)
# Experiment: EGFR binders on small-molecule microarrays, primary screen, biochemical, small-molecule microarray, 635 nm fluorescence (AID 1104);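 note: score merges 667 nm emission intensity with spot signal to noise over triplicate slides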
# Conditions: EGFR binding, higher = more signal
# Chain of Epidermal growth factor receptor (Homo sapiens) (P00533 whole entry, looked up): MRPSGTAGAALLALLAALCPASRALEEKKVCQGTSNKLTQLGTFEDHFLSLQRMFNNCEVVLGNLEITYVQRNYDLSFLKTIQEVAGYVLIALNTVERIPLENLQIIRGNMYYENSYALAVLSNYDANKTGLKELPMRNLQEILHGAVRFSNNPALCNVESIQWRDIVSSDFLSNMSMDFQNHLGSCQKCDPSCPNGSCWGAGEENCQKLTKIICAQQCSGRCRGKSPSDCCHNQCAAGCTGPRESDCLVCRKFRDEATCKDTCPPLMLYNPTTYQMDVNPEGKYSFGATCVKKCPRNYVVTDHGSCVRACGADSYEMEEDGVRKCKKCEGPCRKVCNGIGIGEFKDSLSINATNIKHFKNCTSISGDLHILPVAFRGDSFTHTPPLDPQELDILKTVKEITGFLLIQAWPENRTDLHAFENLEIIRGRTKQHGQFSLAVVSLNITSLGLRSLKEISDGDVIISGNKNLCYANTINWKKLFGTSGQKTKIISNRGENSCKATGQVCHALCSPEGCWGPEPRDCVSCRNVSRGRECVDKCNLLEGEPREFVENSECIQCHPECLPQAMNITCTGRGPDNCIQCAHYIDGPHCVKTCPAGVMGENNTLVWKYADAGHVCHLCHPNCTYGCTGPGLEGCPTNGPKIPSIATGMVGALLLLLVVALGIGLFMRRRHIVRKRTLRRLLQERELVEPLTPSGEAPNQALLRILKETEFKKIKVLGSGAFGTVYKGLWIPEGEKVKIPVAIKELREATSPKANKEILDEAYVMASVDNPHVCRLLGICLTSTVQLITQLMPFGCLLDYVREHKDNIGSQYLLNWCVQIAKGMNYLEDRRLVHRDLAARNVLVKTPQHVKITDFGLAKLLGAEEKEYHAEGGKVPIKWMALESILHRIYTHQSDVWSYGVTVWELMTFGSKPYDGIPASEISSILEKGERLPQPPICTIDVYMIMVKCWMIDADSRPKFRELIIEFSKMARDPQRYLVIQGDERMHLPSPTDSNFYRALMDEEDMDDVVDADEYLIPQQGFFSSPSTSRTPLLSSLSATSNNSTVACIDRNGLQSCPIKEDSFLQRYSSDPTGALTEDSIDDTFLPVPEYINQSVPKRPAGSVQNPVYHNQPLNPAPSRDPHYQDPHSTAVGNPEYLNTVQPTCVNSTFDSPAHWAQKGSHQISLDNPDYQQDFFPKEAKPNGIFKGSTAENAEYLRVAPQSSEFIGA
row,Structure (SMILES),composite z-score
1,COc1ccc([Si](C)(C)[C@H]2[C@H](CC(=O)N3CCC[C@H]3CO)O[C@@]3(C(=O)N(Cc4cccc(N5C(=O)COc6ccccc65)c4)c4ccccc43)[C@@H]2C)cc1,0.771
2,CC(=O)OC[C@H]1O[C@H](C#CCCCc2ccccc2)C=C[C@@H]1OC(C)=O,0.0559
3,CC(C)[C@H](NC(=O)OC(C)(C)C)[C@@H](O)CC(=O)OC(C)(C)C,-0.664
4,COCCCNC(=O)[C@]1(CCC(=O)OC(C)(C)C)N=C(c2ccc(OCCCO)cc2)O[C@@H]1c1ccccc1N=[N+]=[N-],0.287
5,C[C@@H]1C=CCC(=O)OC[C@H](C)C(=O)N[C@@H](C)C(=O)OC1,0.282
6,COC(=O)[C@@]1(Cc2ccc(F)cc2)[C@H]2c3cc(C(=O)N(C)C)n(Cc4ccc(OC)c(OC)c4)c3C[C@H]2CN1C(=O)c1ccccc1,0.278
7,CCCCCN1CC=CC23O[C@@H]4C=CCOC(=O)[C@@H]4[C@H]2C(=O)N(CCCCCCO)[C@@H]3C1=O (stereo partly drawn),-1.31
8,COc1ccc(O[C@H]2C=C[C@@H](c3ccccc3)O[C@@H]2COC(=O)CCC(C)=NO[C@H](C)c2cn([C@@H]3COC[C@H]3O)nn2)cc1,0.562
9,C#C[C@@H]1Oc2ccccc2S(=O)(=O)N2CCC[C@H]12,0.304
10,CC(C)(C)OC(=O)CC[C@]1(C(N)=O)COC(c2ccc(OCCCO)cc2)=N1,-0.395
11,COc1ccc(O[C@H]2C=C[C@@H](c3ccccc3)O[C@@H]2COC(=O)CCC(C)=NOC[C@@H](C)[C@H](OCc2ccccc2)C(C)C)cc1,-0.706
12,Cc1ccc(F)cc1S(=O)(=O)N[C@@H]1CCN(Cc2ccc(CC(C)C)cc2)C1,-0.397
13,CCc1cc2c(nc1CC)CCN(CCC(C)=NOC(C)CN1CCCc3nc(C)c(C)cc31)C2 (stereo not drawn),1.16
14,Cc1ccc(S(=O)(=O)N[C@@H]2COC(=O)[C@H](C)COC(=O)CC=C[C@H]2C)cc1,0.751
15,O=C1C[C@@H](O)[C@@H](O)[C@@H]2[C@@H]3C(=O)N(Cc4ccc5c(c4)OCO5)C(=O)[C@@H]3CC[C@@H]12,0.428
16,CN1C(=O)[C@@]2(CCC(=O)OC(C)(C)C)N=C(c3ccc(OCCCO)cc3)O[C@H]2c2ccccc21,0.181
17,COCCOC(=O)N1C(=O)[C@@]2(c3cc(C#CC4(O)CCCCCC4)ccc31)[C@H](C(=O)N1CCN(c3ncccn3)CC1)[C@H]1C(=O)O[C@H](c3ccccc3)[C@H](c3ccccc3)N1[C@@H]2c1ccc(OCCO)cc1,0.729
18,CCOC(=O)[C@H](CC(C)C)NC(=O)CCC1CC(OC(=O)NCc2cccc3ccccc23)CC2(CCCC(COC(=O)NCCc3ccccc3OC)O2)O1 (stereo partly drawn),0.387
19,COC(=O)[C@H](C)NC(=O)CCC1CC(OC(=O)NCc2cccc3ccccc23)CC2(CCCC(COC(=O)NCCc3ccc(Cl)cc3)O2)O1 (stereo partly drawn),0.381
20,O[C@@H](Cc1ccccc1)[C@H]1C2C=CCCC(c3ccccc3)=C2CN1Cc1cccc(Cl)c1 (stereo partly drawn),0.21
21,O=C1[C@H]2[C@H]3[C@H](O)[C@H](O)CC(=NO[C@@H]4O[C@H](CO)[C@@H](O)[C@H](O)[C@H]4O)[C@@H]3CC[C@H]2C(=O)N1Cc1ccccc1,0.331
22,COCCOC(=O)N1C(=O)[C@@]2(c3cc(C#CCNC(N)=O)ccc31)[C@H](c1ccccc1OCCO)N1[C@H](c3ccccc3)[C@H](c3ccccc3)OC(=O)[C@H]1[C@@H]2C(=O)N1CCN(c2ncccn2)CC1,0.315
23,O=C1[C@H]2[C@H]3[C@H](O)[C@H](O)CC(=NO[C@@H]4O[C@H](CO)[C@@H](O)[C@H](O)[C@H]4O)[C@H]3CC[C@H]2C(=O)N1Cc1ccccc1,0.426
24,CC(C)(C)N1C(=O)[C@H]2[C@H]3[C@H](O)[C@H](O)CC(=NO[C@@H]4O[C@H](CO)[C@@H](O)[C@H](O)[C@H]4O)[C@@H]3CC[C@H]2C1=O,0.768
25,O=C1[C@H]2[C@H]3[C@H](O)[C@H](O)CC(=NO[C@@H]4O[C@H](CO)[C@@H](O)[C@H](O)[C@H]4O)[C@H]3CC[C@H]2C(=O)N1C1CCCCC1,-0.0158
26,CC[C@@H](c1ccccc1)n1c(=O)n2n(c1=O)[C@H]1[C@H](O)[C@@H]3O[C@@H]3C(=NOCC(C)C)[C@H]1CC2,0.143
27,CCCC[C@@H](O)C1=C(C)C[C@H]2C(=O)N(Cc3ccccc3)C(=O)[C@H]2[C@H]1CO,0.464
28,CC(C)=C1C(=O)C(c2ccccc2)=C2CN3C(=O)N(CCc4ccccc4)C(=O)[C@]3(Cc3ccc(F)cc3)[C@H]21,-2.06
